In PubChem BioAssay (Tox21):
Inconclusive results are not listed. Activity calls are given as the source filed them. Unless noted, calls come from the whole dose curve; as a rule, active = well fitted curve in the direction sought with a large enough effect in the repeat runs; inconclusive = weak or mixed curves; inactive = no such curve, though single readings can be large; an effect the other way counts as inactive or inconclusive.

How the values were obtained:
[1] = qHTS assay to identify small molecule antagonists of the thyroid receptor (TR) signaling pathway (AID 743065); note: series mostly up to about 70 µM; nearly all actives have a fitted effect of over 55% in size
How it was run: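 Antagonism measured as loss of luciferase signal in GH3 cells stably carrying a TRE-luciferase reporter, co-treated with compound and T3 (1 nM final) for 23.5 h at 37 C. Viability was read in the same well by CellTiter-Fluor.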

[2] = system: thyroid hormone receptor (rat, GH3 cells); assay: qHTS assay to identify small molecule agonists of the thyroid receptor (TR) signaling pathway (AID 743066; calls by dose curve)
[3] = target: Estrogen receptor (Homo sapiens) (UniProt P03372); assay: qHTS assay to identify small molecule antagonists of the estrogen receptor alpha (ER-alpha) signaling pathway (AID 743069; active = well fitted curve in the direction sought with a large enough effect in the signal ratio in the repeat runs, not every such curve was filed as active; the % refers to the signal ratio)
How it was run: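 Antagonist mode: compounds in DMSO were co-added with 17beta-estradiol to ER-alpha-bla HEK293 cells (2% charcoal-stripped serum) and left 18 h at 37C. Reporter inhibition was measured as FRET fluorescence after 2 h LiveBLAzer substrate at room temperature.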

[4] = qHTS assay to identify small molecule antagonists of the estrogen receptor alpha (ER-alpha) signaling pathway - cell viability counter screen (AID 743074; calls by dose curve;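 note: HEK293 cells carrying ER-alpha-UAS-bla reporter stimulated with 17beta-estradiol; nearly all actives have a fitted effect of over 45% in size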)
[5] = target: Estrogen receptor (Homo sapiens) (UniProt P03372); assay: qHTS assay to identify small molecule agonists of the estrogen receptor alpha (ER-alpha) signaling pathway (AID 743075; calls by dose curve;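 note: HEK293 GripTite cells with ER-alpha and UAS-driven beta-lactamase reporter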)
[6] = target: Estrogen receptor (Homo sapiens) (UniProt P03372); assay: qHTS assay to identify small molecule agonists of the estrogen receptor alpha (ER-alpha) signaling pathway using the BG1 cell line (AID 743079); note: nearly all actives have a fitted effect of over 20% in size
[7] = qHTS assay to identify small molecule antagonists of the estrogen receptor alpha (ER-alpha) signaling pathway using the BG1 cell line (AID 743080; calls by dose curve;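 note: BG1 cells stimulated with 17beta-estradiol alongside compound; series mostly up to about 70 µM; nearly all actives have a fitted effect of over 25% in size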)
How it was run: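 Luminescence from a 4×ERE-luciferase reporter in BG1-Luc-4E2 cells served as read-out. Cells, pre-cultured 5 days in stripped-serum phenol-red-free medium, were exposed to compound with 17beta-estradiol co-stimulation for 21.5 h at 37 C.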

[8] = qHTS assay to identify small molecule antagonists of the estrogen receptor alpha (ER-alpha) signaling pathway using the BG1 cell line - cell viability counter screen (AID 743081);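 note: compound given together with 17beta-estradiol as the ER stimulus; series mostly up to about 70 µM; nearly all actives have a fitted effect of over 45% in size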
Aromatase (Homo sapiens) = Aromatase (Homo sapiens) (UniProt P11511); assay: qHTS assay to identify aromatase inhibitors (AID 743083); note: series mostly up to about 70 µM; nearly all actives have a fitted effect of over 55% in size
[9] = qHTS assay to identify aromatase inhibitors - cell viability counter screen (AID 743084);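 note: cells stimulated with testosterone during compound exposure; nearly all actives have a fitted effect of over 55% in size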

Measured: Potency

Estrogen receptor (Homo sapiens), sequence (P03372 whole entry, looked up): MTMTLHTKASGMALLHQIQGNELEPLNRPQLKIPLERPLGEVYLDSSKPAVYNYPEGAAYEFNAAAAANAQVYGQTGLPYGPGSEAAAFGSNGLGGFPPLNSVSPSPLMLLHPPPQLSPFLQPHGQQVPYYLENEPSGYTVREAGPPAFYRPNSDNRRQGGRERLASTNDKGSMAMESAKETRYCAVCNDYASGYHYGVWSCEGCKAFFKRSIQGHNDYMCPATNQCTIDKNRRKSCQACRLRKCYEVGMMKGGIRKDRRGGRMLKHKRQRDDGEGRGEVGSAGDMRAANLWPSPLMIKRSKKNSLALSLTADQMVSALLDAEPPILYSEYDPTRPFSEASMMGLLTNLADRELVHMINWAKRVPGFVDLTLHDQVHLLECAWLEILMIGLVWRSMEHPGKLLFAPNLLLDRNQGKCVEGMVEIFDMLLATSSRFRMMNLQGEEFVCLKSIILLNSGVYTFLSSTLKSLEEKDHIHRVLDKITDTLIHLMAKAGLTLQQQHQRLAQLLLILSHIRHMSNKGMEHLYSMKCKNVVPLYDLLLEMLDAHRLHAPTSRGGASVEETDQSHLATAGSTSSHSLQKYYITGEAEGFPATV
Aromatase (Homo sapiens), sequence (P11511 whole entry, looked up): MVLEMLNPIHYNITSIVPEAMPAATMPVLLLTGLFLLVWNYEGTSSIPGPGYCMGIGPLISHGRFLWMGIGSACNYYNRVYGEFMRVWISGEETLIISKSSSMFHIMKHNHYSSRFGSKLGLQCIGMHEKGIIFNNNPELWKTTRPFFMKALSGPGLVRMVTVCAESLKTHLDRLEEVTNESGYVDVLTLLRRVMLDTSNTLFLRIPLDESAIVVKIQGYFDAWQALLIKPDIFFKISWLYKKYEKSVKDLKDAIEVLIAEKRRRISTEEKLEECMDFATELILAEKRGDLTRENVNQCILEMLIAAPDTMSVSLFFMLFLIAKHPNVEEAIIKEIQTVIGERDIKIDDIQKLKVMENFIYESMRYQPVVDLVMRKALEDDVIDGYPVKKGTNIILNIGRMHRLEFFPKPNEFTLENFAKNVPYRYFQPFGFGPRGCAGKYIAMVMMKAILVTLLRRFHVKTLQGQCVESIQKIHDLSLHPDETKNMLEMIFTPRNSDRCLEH

CCCCCCCCCCCBr
inactive: [1] | [2] | [3] | [4] | [5] | [6] | [7] | [8] | Aromatase (Homo sapiens) | [9]

C=CC(C)(CCC=C(C)C)OC(=O)C(C)C (stereo not drawn)
inactive: [1] | [2] | [3] | [4] | [5] | [6] | [7] | [8] | Aromatase (Homo sapiens) | [9]

CCO[Si](CC(C)C)(OCC)OCC
inactive: [1] | [2] | [3] | [4] | [5] | [6] | [7] | [8] | Aromatase (Homo sapiens)

CCCCN(CCCC)CCCCCCN(CCCC)CCCC
inactive: [1] | [2] | [3] | [4] | [5] | [6] | [7] | [8] | Aromatase (Homo sapiens) | [9]

Cc1ccccc1C#N
inactive: [1] | [2] | [3] | [4] | [5] | [6] | [7] | [8] | Aromatase (Homo sapiens) | [9]

CC(C)(O)c1ccc(C(C)(C)O)cc1
inactive: [1] | [2] | [3] | [4] | [5] | [6] | [7] | [8] | Aromatase (Homo sapiens) | [9]

O=C(OOC(=O)c1ccccc1)c1ccccc1
inactive: [1] | [2] | [3] | [4] | [5] | [6] | [7] | [8] | Aromatase (Homo sapiens) | [9]

Cc1cc(C)c(C)c(C)c1
inactive: [1] | [2] | [3] | [4] | [5] | [6] | [7] | [8] | Aromatase (Homo sapiens) | [9]

CC[C@@]1(c2ccccc2)NC(=O)N(C)C1=O
inactive: [1] | [2] | [3] | [4] | [5] | [6] | [7] | [8] | Aromatase (Homo sapiens) | [9]

Cc1ccc(N)nc1
inactive: [1] | [2] | [3] | [4] | [5] | [6] | [7] | [8] | Aromatase (Homo sapiens) | [9]

C/C=C/C(=O)CCCC
inactive: [1] | [2] | [3] | [4] | [5] | [6] | [7] | [8] | Aromatase (Homo sapiens) | [9]

C[Si](C)(C)O[Si](O)(O)O
inactive: [1] | [2] | [3] | [4] | [5] | [6] | [7] | [8] | Aromatase (Homo sapiens) | [9]

CN(C)c1cc(NC(=O)CNC(C)(C)C)c(O)c2c1C[C@H]1C[C@H]3[C@H](N(C)C)C(=O)C(C(N)=O)=C(O)[C@@]3(O)C(=O)C1=C2O
inactive: [1] | [2] | [3] | [4] | [5] | [6] | [7] | [8] | Aromatase (Homo sapiens) | [9]

Cc1cccc(N)n1
inactive: [1] | [2] | [3] | [4] | [5] | [6] | [7] | [8] | Aromatase (Homo sapiens) | [9]

NNC(=O)OCc1ccccc1
inactive: [1] | [2] | [3] | [4] | [5] | [6] | [7] | [8] | Aromatase (Homo sapiens) | [9]

Cc1ccc(O)c([N+](=O)[O-])c1
inactive: [1] | [2] | [3] | [4] | [5] | [6] | [7] | [8] | Aromatase (Homo sapiens) | [9]

CCCc1ccc(O)c(OC)c1
inactive: [1] | [2] | [3] | [4] | [5] | [6] | [7] | [8] | Aromatase (Homo sapiens) | [9]

CCC(C)(C)C
inactive: [1] | [2] | [3] | [4] | [5] | [6] | [7] | [8] | Aromatase (Homo sapiens)

CCNC(=O)C(C)OC(=O)Nc1ccccc1 (stereo not drawn)
inactive: [1] | [2] | [3] | [4] | [5] | [6] | [7] | [8] | Aromatase (Homo sapiens) | [9]

CC(=O)Nc1ccc(OCCOCCOc2ccc(NC(C)=O)cc2)cc1
inactive: [1] | [2] | [3] | [4] | [5] | [6] | [7] | [8] | Aromatase (Homo sapiens) | [9]

CCN(CC)CC
inactive: [1] | [2] | [3] | [4] | [5] | [6] | [7] | [8] | Aromatase (Homo sapiens) | [9]

Nc1cc(S(=O)(=O)O)ccc1O
inactive: [1] | [2] | [3] | [4] | [5] | [6] | [7] | [8] | Aromatase (Homo sapiens) | [9]

CC(=O)OC/C=C(/C)CCC=C(C)C
inactive: [1] | [2] | [3] | [4] | [5] | [6] | [7] | [8] | Aromatase (Homo sapiens) | [9]

CC(=O)Nc1ccc(S(=O)(=O)Nc2cc(C)on2)cc1
inactive: [1] | [2] | [3] | [4] | [5] | [6] | [7] | [8] | Aromatase (Homo sapiens) | [9]

CC(C)(C)C(=O)CC(=O)C(C)(C)C
inactive: [1] | [2] | [3] | [4] | [5] | [6] | [7] | [8] | Aromatase (Homo sapiens) | [9]

O=C(CCBr)N1CCN(C(=O)CCBr)CC1
inactive: [1] | [2] | [3] | [4] | [5] | [6] | [7] | [8] | Aromatase (Homo sapiens) | [9]
